# Screening results deposited in PubChem by National Center for Advancing Translational Sciences (NCATS).
# In the library only some 3.7% were active in any assay of this set; here they are far more common.
# TCR activator – T cell receptor activation; Potency, µM (doses to about 9.22 µM), without a hit: at the top dose activation of IL-2 secretion, hits mostly activators; AID 504894; 330,000 tested, under 10 active; primary human leukocytes, anti-CD3, IL-2 HTRF, 48 h; note: % of control where 0% means no effect
#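 Primary human leukocytes were stimulated with a-CD3 beads plus compounds for 48 hr without co-stimulation; secreted IL-2 was quantified by HTRF using a-IL-2-K (europium cryptate) and a-IL-2-d2, excited at 320nm with acceptor emission read at 665nm.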
# FEN1 inh – human FEN1 inhibition; Recombinant FEN1 flap cleavage, fluorescence, 15 min; AID 588795; Potency, µM (top dose mostly 114 µM), for the others: at the top dose activity change, negative = inhibition, usual class: inhibitors; 390,000 tested, 0.35% active; note: potency is the fitted concentration of half-maximal effect; % is set by controls: 0 for no effect and ±100 for the full control effect; nearly all actives have a fitted effect of over 65% in size
# Target sequence (P39748 whole entry, looked up): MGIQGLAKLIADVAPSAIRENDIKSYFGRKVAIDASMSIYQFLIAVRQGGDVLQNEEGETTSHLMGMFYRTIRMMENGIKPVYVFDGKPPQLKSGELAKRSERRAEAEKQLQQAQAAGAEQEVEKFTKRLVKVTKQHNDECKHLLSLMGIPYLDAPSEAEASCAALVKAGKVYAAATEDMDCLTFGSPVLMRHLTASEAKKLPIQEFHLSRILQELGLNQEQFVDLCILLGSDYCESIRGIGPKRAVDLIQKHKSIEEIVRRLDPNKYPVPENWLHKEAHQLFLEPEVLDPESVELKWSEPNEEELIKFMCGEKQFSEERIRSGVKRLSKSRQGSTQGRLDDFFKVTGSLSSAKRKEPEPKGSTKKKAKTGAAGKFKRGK
#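 Enzyme 10 nM, 15 min RT preincubation with compound; start with substrate 50 nM final; reads at 0 and 15 min; qHTS titration, four-parameter Hill fit.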
# PLK1 PBD block – PLK1 (human) polo-box domain binding inhibition; P53350; Plk1 PBD binding of FITC phosphopeptide, fluorescence polarization; Potency, µM, inactives show max response, negative = inhibition, actives largely listed as inhibitors; 360,000 tested, 2.8% active; note: potency is the fitted concentration of half-maximal effect; series mostly up to about 57 µM; % is set by controls: 0 for no effect and ±100 for the full control effect; nearly all actives have a fitted effect of over 65% in size
# PI5P4Ka inh – inhibitors of human PI5P4K alpha. P48426. PI5P4Kalpha enzyme, ADP-Glo luminescence, 60 min; stronger effect = lower value. max response, %. 330,000 tested, 1.2% active. AID 652105; active = max response of -50% or lower; inconclusive = between -30% and -50%; inactive = -30% or higher; note: value at the top dose of about 77 µM; % is set by controls: 0 for no effect and ±100 for the full control effect
# Target sequence (P48426 whole entry, looked up): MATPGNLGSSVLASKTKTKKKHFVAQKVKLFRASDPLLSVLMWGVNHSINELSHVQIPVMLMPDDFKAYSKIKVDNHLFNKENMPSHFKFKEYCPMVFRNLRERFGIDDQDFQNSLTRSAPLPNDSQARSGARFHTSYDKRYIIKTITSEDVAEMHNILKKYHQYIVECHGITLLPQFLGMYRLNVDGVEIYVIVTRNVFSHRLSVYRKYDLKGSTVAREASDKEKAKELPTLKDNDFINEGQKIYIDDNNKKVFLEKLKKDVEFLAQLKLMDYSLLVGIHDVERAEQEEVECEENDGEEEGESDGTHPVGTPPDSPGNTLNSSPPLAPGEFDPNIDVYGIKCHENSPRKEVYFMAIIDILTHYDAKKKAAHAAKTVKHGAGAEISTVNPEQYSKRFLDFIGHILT
#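 qHTS, 1536-well: enzyme/substrate mix, compound by pin tool, 5 microM ATP final; RT 60 min; ADP-Glo reagents 1 (45 min) then 2 (30 min); luminescence.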
# VDR inh – vitamin D3 receptor (human) inhibition; P11473; VDR-SRC2-3 peptide fluorescence polarization, 2 h; Potency, µM, for inactives: max response, negative = inhibition, actives largely listed as inhibitors; 400,000 tested, 0.93% active; AID 504847; note: potency is the fitted concentration of half-maximal effect; % is set by controls: 0 for no effect and ±100 for the full control effect
#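 The screen uses fluorescence polarization to detect compounds that interfere with recruitment of the SRC2-3 coactivator peptide to VDR; plates are read after 2 h at room temperature.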
# WRN helicase inh – blocks human WRN helicase | AID 651768 | Q14191 | WRN helicase unwinding, fluorescent forked duplex, kinetic | Potency, µM (titrated, usually from 114 µM), for the others: top-dose activity change, negative = inhibition, usual class: inhibitors | 360,000 tested, 0.46% active; note: potency is the fitted concentration of half-maximal effect; % is set by controls: 0 for no effect and ±100 for the full control effect; nearly all actives have a fitted effect of over 55% in size
#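 Fluorescence dequenching readout, ex 525 nm/em 598 nm, kinetic mode: forked duplex DNA (100 nM final) with adjacent fluorophore and quencher unwound by WRN (20 nM final) with 2 mM ATP. Compound preincubation 15 min, room temperature.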
# VDR inh confirm – confirmation of human vitamin D receptor inhibitors. shares compounds with VDR inh. VDR-coactivator inhibition assay, qHTS confirmation. Potency, µM, usual class: inhibitors. 840 tested, 89% active; note: potency is the fitted concentration of half-maximal effect
# VDR FP fluor – blocks human VDR-coactivator binding in fluorescein assay. shares compounds with VDR inh. VDR-coactivator binding, fluorescein fluorescence polarization. Potency, µM (series often up to 57.1 µM), inactives show at the highest dose activity change, negative = inhibition, actives largely listed as inhibitors. 840 tested, 48% active; note: potency is the fitted concentration of half-maximal effect
# VDR bla reporter – confirmation of human vitamin D receptor inhibitors in reporter cells | shares compounds with VDR inh | VDR beta-lactamase reporter cells, FRET ratio; cells co-treated with VDR agonist LG190178 | Potency, µM (titrated, usually from 46.1 µM), without a hit: top-dose activity change, negative = inhibition, usual class: inhibitors | 840 tested, 23% active | AID 602202; note: potency is the fitted concentration of half-maximal effect; % is set by controls: 0 for no effect and ±100 for the full control effect
# VDR cytotox – cytotoxic in counter-screen for VDR inhibitors; shares compounds with VDR inh; cytotoxicity counter-screen, cell viability, qHTS; Potency, µM (highest dose often 48.3 µM), without a hit: at the top dose activity change, negative = cytotoxicity, most hits filed as cytotoxic; 840 tested, 18% active;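 note: potency is the fitted concentration of half-maximal effect; plate controls were DMSO for no effect and high-concentration cycloheximide for full effect; nearly all actives have a fitted effect of over 75% in size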
# Numbers without * were called inactive; ? = inconclusive; . = no result shown; [ ] = dose if it differs, or a comment. Unless noted, calls come from the whole dose curve; as a rule, active = well fitted curve in the direction sought with a large enough effect; inconclusive = small, poorly fitted or top-dose-only effect, or another doubt; inactive = no such curve, though single readings can be large; an effect the other way counts as inactive or inconclusive.
SMILES,TCR activator,FEN1 inh,PLK1 PBD block,PI5P4Ka inh,VDR inh,WRN helicase inh,VDR inh confirm,VDR FP fluor,VDR bla reporter,VDR cytotox
O=S(=O)(N/N=C1/CC(c2ccccc2)Oc2ccccc21)c1ccccc1 (stereo unspecified),-8%,-28%,-5%,-2,-3%,3%,.,.,.,.
O=S1(=O)CCO[C@H]2CCCC[C@@H]2N1Cc1ccc(Cl)cc1,.,-15%,.,.,.,.,.,.,.,.
COc1ccc(CN2CC[C@H]3C=CC[C@@H](C(=O)Nc4ccccc4)[C@H]3C2=O)cc1OC,.,-4%,.,.,.,.,.,.,.,.
O=[N+]([O-])c1ccccc1-c1ccc(CN2CCN(c3ccccc3)CC2)o1,-2%,-16%,-8%,8,-18%,6%,.,.,.,.
C[C@H](NC(=O)OC(C)(C)C)C(=O)c1ccco1,.,-12%,.,.,.,.,.,.,.,.
CCOC(=O)CSC1=NC(=O)/C(=C\c2ccc(Cl)cc2)S1,4%,-11%,0.84µM*,?,79µM*,?,8.4*,75%,?,?
CN(C)c1ccc(/C=C/c2ccnc3ccccc23)cc1Cl,.,-19%,.,.,.,.,.,.,.,.
COc1ccc(N2CCN(CC(=O)NCc3ccccc3)CC2)cc1,-6%,20%,3%,2,-19%,4%,.,.,.,.
C#CCOc1ccc(/C=C2/C(=O)ON=C2C)cc1Cl,-6%,-6%,2.1µM*,-15,45µM*,?,6*,?,-3%,9%
Cc1cccc(C2=NOC(=O)/C2=C\c2ccccc2F)c1,2%,19%,-20%,0,-13%,7%,.,.,.,.
Cc1cccc(N2CCN(S(=O)(=O)c3cc(C(=O)Nc4ccccc4Cl)ccc3F)CC2)c1C,.,-2%,.,.,13%,.,.,.,.,.
O=C(NC1(O)C(=O)c2ccccc2C1=O)c1c(Cl)cccc1Cl,0%,-19%,-27%,-10,?,-6%[11.6 µM],4*,4µM*,7%,-4%
CCOC(=O)CNCCC(=O)c1ccc(Br)cc1,-2%[46.1 µM],-7%,12µM*,-10,50µM*,?,21*,22µM*,?,?
O=C(/C(=C/c1ccc(Cl)cc1)c1nc2ccccc2[nH]1)c1cccs1,4%,-22%,-11%,-4,18µM*,-6%,9.5*,?,6.5µM*,8.2µM*
O=[N+]([O-])/C=C/c1cn(Cc2ccccc2)c2ccccc12,5%,-16%,?,0,14µM*,-33%,12*,?,?,?
Cc1ccccc1OCc1nc2ccc(S(=O)(=O)N3CCOCC3)cc2[nH]1,3%,4%,9.5µM*,.,40µM*,-1%,21*,?,21%,38%
Cc1ccc(CN2C(=O)C(=O)c3cc(Br)cc(C)c32)cc1,.,?,.,.,18µM*,.,7.1*,10µM*,-10%,-2%
O=C(COc1ccccc1C(=O)Nc1ccccc1)Nc1ccccc1F,.,2%,.,.,.,.,.,.,.,.
Cc1ccccc1NC(=O)CSc1[nH]c(=O)cc(C)c1C#N,0%,?,21µM*,-56*,-6%,-27%[57.1 µM],.,.,.,.
CCS(=O)(=O)c1ncc(Cl)c(C(=O)Nc2ccc(S(=O)(=O)N3CCC(C)CC3)cc2)n1,-2%,-1%,?,-20,14µM*,2%,5.3*,3.5µM*,8.2µM*,3.7µM*
O=C1ON=C(c2ccccc2)/C1=C/c1ccco1,0%,?,1.1µM*,-21,?,?,8.4*,?,-30%,?
O=C1Nc2ccc(Br)cc2/C1=C/C(=O)c1ccc2c(c1)OCO2,1%,-20%,?,?,40µM*,-5%,?,?,?,?
Clc1ccccc1OCc1nnc(-c2ccccc2Br)o1,2%,-17%,-7%,0,10%,-2%,.,.,.,.
O=C(NCCc1ccccc1)c1ccc2c(c1)N(Cc1ccccc1Cl)C(=O)c1ccccc1S2,.,-19%,.,.,9%,.,.,.,.,.
O=[N+]([O-])c1ccc(Sc2cccc[n+]2[O-])c2nonc12,9%,22µM*,0.95µM*,-53*,8.9µM*,16µM*,6*,?,3.7µM*,?
SMILES,TCR activator,FEN1 inh,PLK1 PBD block,PI5P4Ka inh,VDR inh,WRN helicase inh,VDR inh confirm,VDR FP fluor,VDR bla reporter,VDR cytotox
CC(NC(=O)OCc1ccccc1)C(=O)Oc1cc2oc(=O)cc(-c3ccccc3)c2cc1Cl (stereo unspecified),3%[46.1 µM],10%,-21%,-62*,13%,-34%[57.1 µM],.,.,.,.
CCN1CCN(C(c2ccc(C(F)(F)F)cc2)c2ccc3cccnc3c2O)CC1 (stereo unspecified),-1%,-18%,3.8µM*,-29,25µM*,-21%,?,10µM*,8%,-5%
CCOc1ccccc1C1N=C(c2ccc(OC)cc2)CC(c2ccccc2O)N1 (stereo unspecified),-5%,-14%,-18%,0,?,-9%,?,?,?,3%
Cn1c(C(=O)NCc2ccccc2Cl)cc2sc(Cl)cc21,.,8%,.,.,5%,.,.,.,.,.
COc1ccc(-c2nc3cnc(N(C)C)nc3n(C)c2=O)cc1,.,.,.,.,3%,.,.,.,.,.
Cc1ccc(Cc2cnc(NC(=O)c3ccco3)s2)cc1,5%,-2%,-5%,.,0%,-12%,.,.,.,.
Cc1nn(C(=O)c2cccc(Cl)c2)c(C)c1S(=O)(=O)N1CCOCC1,.,7%,.,.,12%,.,.,.,.,.
CC[C@H](C)[C@H](NC(=O)[C@H](Cc1ccccc1)NC(=O)[C@H](CCC(=O)O)NC(=O)[C@H](CCCCN)NC(=O)[C@H](C)NC(=O)[C@H](C)NC(=O)[C@H](CCC(N)=O)NC(=O)CNC(=O)[C@H](CCC(=O)O)NC(=O)[C@H](CC(C)C)NC(=O)[C@H](Cc1ccc(O)cc1)NC(=O)[C@H](CO)NC(=O)[C@H](CO)NC(=O)[C@@H](NC(=O)[C@H](CC(=O)O)NC(=O)[C@H](CO)NC(=O)[C@@H](NC(=O)[C@H](Cc1ccccc1)NC(=O)[C@@H](NC(=O)CNC(=O)[C@H](CCC(=O)O)NC(=O)[C@H](C)NC(=O)[C@@H](N)Cc1cnc[nH]1)[C@@H](C)O)[C@@H](C)O)C(C)C)C(=O)N[C@@H](C)C(=O)N[C@@H](Cc1c[nH]c2ccccc12)C(=O)N[C@@H](CC(C)C)C(=O)N[C@H](C(=O)N[C@@H](CCCCN)C(N)=O)C(C)C,.,.,.,.,11%,.,.,.,.,.
O=C(COc1ccc(Cl)cc1)Nc1sc2c(c1C(=O)Nc1cccc(Cl)c1)CCCC2,.,?,.,.,?,.,7.9*,7.9µM*,-7%,-4%
